Measurements published in PubChem BioAssay.
A number with no mark means an inactive call. For part of these data: Results with a measured potency or affinity are listed apart. Calls of active or inactive are those of the source. Unless noted, how the calls were made is not given here.

Legend:
[1] = antimalarial activity against Dd2 strain (AID 2302;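 active means growth inhibition above 50% at the single 2 µM test dose, taken to imply half-maximal potency below 2 µM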;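 further: 0% = DMSO untreated growth and 100% = chloroquine plus artemisinin killed control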); settings: P. falciparum Dd2 in RBCs, LDH growth readout, 72 h; at 2 µM; stronger effect = higher value
[2] = HepG2 cytotoxicity, primary screen, cytotoxicity control for P. falciparum antimalarial project, cell-based, ATP luminescence (AID 2303;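 active means inhibition above 50%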;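 further: 0% = DMSO wells and 100% = digitonin-killed cells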); settings: HepG2 viability, 24-48 h, at 10 µM, stronger effect = higher value
[3] = biological target: L-lactate dehydrogenase (Plasmodium falciparum (isolate CDC / Honduras)) (UniProt Q27743); experiment: PfLDH activity inhibition – cell lysate, 3D7 strain, counter-screen for P. falciparum growth inhibition project (AID 2304);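 further: 0% = vehicle and 100% = reference inhibitor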; settings: P. falciparum 3D7 crude extract, LDH APAD/NBT absorbance; at 2 µM; stronger effect = higher value
[4] = inhibition of 3D7 malaria parasite growth – strain 3D7 (AID 2306);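 further: 0% = DMSO wells and 100% = chloroquine plus artemisinin control wells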; settings: P. falciparum 3D7 erythrocytic growth, LDH absorbance, 72 h; at 2 µM; stronger effect = higher value
[5] = biological target: Calcium-dependent protein kinase 1 (Plasmodium falciparum (isolate 3D7)) (UniProt P62344); experiment: PfCDPK1 kinase inhibitors, biochemical, TCAMS library (AID 1159585; cut-off not given, nearly all actives have IC50 up to about 0.98 µM;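 further: inhibitors leave more ATP so luminescence rises with inhibition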); settings: recombinant PfCDPK1, Kinase-Glo ATP depletion luminescence
[6] = biological target: Plasmodium falciparum protein kinase 6 (PK6, PF3D7_1337100) (UniProt Q8IDW1); experiment: PfPK6 kinase inhibitors, biochemical, TCAMS library (AID 1159586); settings: recombinant PfPK6, Kinase-Glo ATP depletion luminescence
[7] = biological target: Protein kinase 7 (PK7), Plasmodium falciparum 3D7 (PF3D7_0213400) (UniProt Q7YTF7); experiment: inhibition of Plasmodium PK7 catalytic activity – biochemical, TCAMS antimalarial set, Kinase-Glo luminescence (AID 1159587); settings: recombinant PfPK7, Kinase-Glo ATP depletion luminescence
[8] = biological target: Calcium-dependent protein kinase 4 (Plasmodium falciparum (isolate 3D7)) (UniProt Q8IBS5); experiment: PfCDPK4 kinase inhibitors, biochemical, TCAMS library (AID 1159588; cut-off not given, nearly all actives have IC50 up to about 0.91 µM); settings: recombinant PfCDPK4, Kinase-Glo ATP depletion luminescence
Chain of Calcium-dependent protein kinase 4 (Plasmodium falciparum (isolate 3D7)) (Q8IBS5 whole entry, looked up): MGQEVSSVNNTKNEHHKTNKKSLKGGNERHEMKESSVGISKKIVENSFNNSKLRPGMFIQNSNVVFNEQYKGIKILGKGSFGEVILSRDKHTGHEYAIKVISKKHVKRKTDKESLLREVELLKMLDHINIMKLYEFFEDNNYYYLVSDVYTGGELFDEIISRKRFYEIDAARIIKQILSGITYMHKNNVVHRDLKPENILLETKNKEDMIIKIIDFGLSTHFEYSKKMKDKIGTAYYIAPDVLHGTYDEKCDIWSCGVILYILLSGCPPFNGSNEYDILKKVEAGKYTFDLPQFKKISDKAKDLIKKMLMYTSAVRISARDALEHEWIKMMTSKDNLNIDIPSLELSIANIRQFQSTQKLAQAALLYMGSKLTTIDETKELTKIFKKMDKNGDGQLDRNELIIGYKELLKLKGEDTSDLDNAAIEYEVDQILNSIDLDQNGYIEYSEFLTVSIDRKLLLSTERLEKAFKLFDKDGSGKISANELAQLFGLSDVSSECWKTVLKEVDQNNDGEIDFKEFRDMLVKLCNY

Chain of Calcium-dependent protein kinase 1 (Plasmodium falciparum (isolate 3D7)) (P62344 whole entry, looked up): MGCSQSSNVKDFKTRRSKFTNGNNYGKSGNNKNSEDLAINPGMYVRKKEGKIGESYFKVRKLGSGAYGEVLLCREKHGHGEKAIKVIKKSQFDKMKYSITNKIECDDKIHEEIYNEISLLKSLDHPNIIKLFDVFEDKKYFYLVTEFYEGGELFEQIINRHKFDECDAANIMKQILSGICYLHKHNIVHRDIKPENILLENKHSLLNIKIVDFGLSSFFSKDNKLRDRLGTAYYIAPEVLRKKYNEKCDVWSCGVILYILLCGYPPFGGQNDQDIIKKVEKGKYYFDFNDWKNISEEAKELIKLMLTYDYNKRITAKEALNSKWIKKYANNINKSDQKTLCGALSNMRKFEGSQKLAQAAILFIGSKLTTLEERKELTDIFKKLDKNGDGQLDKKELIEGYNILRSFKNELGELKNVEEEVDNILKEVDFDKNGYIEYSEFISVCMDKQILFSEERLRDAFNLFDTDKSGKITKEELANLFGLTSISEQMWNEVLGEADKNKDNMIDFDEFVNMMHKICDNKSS
Chain of Protein kinase 7 (PK7), Plasmodium falciparum 3D7 (PF3D7_0213400) (Q7YTF7 1-343): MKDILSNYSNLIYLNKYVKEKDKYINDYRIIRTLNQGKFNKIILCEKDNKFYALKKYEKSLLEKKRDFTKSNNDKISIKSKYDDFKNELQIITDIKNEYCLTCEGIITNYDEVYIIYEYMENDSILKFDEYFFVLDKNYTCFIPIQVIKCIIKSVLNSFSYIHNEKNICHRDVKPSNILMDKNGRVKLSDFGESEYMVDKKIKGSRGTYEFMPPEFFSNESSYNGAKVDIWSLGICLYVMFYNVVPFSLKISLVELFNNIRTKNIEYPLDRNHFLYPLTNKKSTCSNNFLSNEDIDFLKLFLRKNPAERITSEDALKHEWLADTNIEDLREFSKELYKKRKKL
Chain of L-lactate dehydrogenase (Plasmodium falciparum (isolate CDC / Honduras)) (Q27743 whole entry, looked up): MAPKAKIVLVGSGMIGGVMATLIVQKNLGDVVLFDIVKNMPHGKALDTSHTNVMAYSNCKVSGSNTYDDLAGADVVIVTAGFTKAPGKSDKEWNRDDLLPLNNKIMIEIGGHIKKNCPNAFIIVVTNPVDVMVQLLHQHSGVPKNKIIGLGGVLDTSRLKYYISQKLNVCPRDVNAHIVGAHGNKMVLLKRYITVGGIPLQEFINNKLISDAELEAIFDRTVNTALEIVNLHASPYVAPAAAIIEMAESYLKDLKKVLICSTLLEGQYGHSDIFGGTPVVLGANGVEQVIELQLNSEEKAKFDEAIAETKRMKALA
Chain of Plasmodium falciparum protein kinase 6 (PK6, PF3D7_1337100) (Q8IDW1 1-305): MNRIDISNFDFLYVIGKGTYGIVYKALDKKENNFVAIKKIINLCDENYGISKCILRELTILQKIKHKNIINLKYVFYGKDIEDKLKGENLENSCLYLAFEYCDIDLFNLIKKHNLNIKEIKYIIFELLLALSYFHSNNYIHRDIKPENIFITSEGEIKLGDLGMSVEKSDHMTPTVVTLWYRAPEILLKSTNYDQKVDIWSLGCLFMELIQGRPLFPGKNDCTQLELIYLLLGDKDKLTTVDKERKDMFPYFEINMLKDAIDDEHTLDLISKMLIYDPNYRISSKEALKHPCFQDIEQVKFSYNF

Row | SMILES | growth inhibition [1] | inhibition [2] | inhibition [3] | growth inhibition [4] | outcome [5] | outcome [6] | outcome [7] | outcome [8]
1 | Cc1cccc2[nH]c(-c3ccc(-c4cccc(CNCc5ccc(CN)cc5)c4)s3)nc12 | 48% | 11% | -2% | 99% (active) | inactive | inactive | inactive | inactive
2 | Cn1c(-c2ccccc2)cc2c3c(=O)cc(C(F)(F)F)[nH]c3ccc21 | 49% | 21% | -1% | 95% (active) | inactive | inactive | inactive | inactive
3 | Cc1c(-c2ccc(C(=O)NC3CC(C)(C)NC(C)(C)C3)cc2)[nH]c2cc(Cl)c(Cl)cc12 | 68% (active) | 34% | 0% | 98% (active) | inactive | inactive | inactive | inactive
4 | COc1ccc2nccc([C@@H](O)CN3CCC(NC(=O)C(c4ccccc4C)N4CCC(Cc5ccccc5)CC4)CC3)c2c1 (some centres not stated) | 97% (active) | 10% | 3% | 102% (active) | inactive | inactive | inactive | inactive
5 | NC1=NC(Cc2ccccc2)N(c2ccc(Cl)cc2)C(N)=N1 (configuration not stated) | 4% | 21% | -2% | 93% (active) | inactive | inactive | inactive | inactive
6 | N#Cc1cccc(C(O)CN(Cc2ccccc2)Cc2ccccc2)c1 (configuration not stated) | 100% (active) | 12% | 1% | 101% (active) | inactive | inactive | inactive | inactive
7 | O=C(/C=C/C=C/c1ccc(Cl)c(Cl)c1)NCCCCCN1CCCC2CCCCC21 (configuration not stated) | 48% | 41% | -5% | 91% (active) | inactive | inactive | inactive | inactive
8 | Cc1cc(F)ccc1C1CCN(CCCCNC(=O)c2ccc(NC(=O)c3ccc(Cl)cc3)cc2)CC1 | 79% (active) | 19% | 0% | 101% (active) | inactive | inactive | inactive | inactive
9 | C=CCOC(=O)N1CCC(CNCc2ccc(-c3ccc(-c4nc5ccc(C(F)(F)F)cc5[nH]4)cc3)cc2)C1 (configuration not stated) | 98% (active) | 44% | -2% | 103% (active) | inactive | inactive | inactive | inactive
10 | O=C(Nc1ccc(S(=O)(=O)N2CCCC2)cc1)c1cc(-c2cccnc2)nc2ccc(Cl)cc12 | 95% (active) | 4% | -6% | 97% (active) | inactive | inactive | inactive | inactive
11 | CC1(CCCCN2CCC(Oc3ccc(F)cc3F)CC2)C(=O)Nc2ccccc21 (configuration not stated) | 6% | 6% | -6% | 99% (active) | inactive | inactive | inactive | inactive
12 | CCOc1cc(C(=O)N[C@@H](Cc2ccccc2)[C@H](O)CNC(C)(C)c2cccc(OC)c2)cc(N2CCCS2(=O)=O)c1 | 99% (active) | -5% | -3% | 99% (active) | inactive | inactive | inactive | inactive
13 | O=C(Nc1ccc2ccccc2c1)N1CCC(NCc2cccc([N+](=O)[O-])c2)CC1 | -3% | -1% | 2% | 98% (active) | inactive | inactive | inactive | inactive
14 | O=C(NC1CCCCN(Cc2ccccc2O)C1)c1cccc(Cl)c1 (configuration not stated) | 30% | 15% | -4% | 86% (active) | inactive | inactive | inactive | inactive
15 | CCCCOc1ccc(C(=O)C(CCC(CNC(C)(C)C)C(=O)c2ccc(OCCCC)cc2)CNC(C)(C)C)cc1 (configuration not stated) | 92% (active) | 100% (active) | 1% | 94% (active) | inactive | inactive | inactive | inactive
16 | c1cc(CNCc2ccc3c(c2)OCO3)cc(-c2cccc(CNc3ccc4ncccc4c3)c2)c1 | 27% | 18% | -4% | 98% (active) | inactive | inactive | inactive | inactive
17 | N=C(N)c1cccc(-c2cc(-c3cccc(C(=N)N)c3)on2)c1 | 78% (active) | 8% | 3% | 96% (active) | inactive | inactive | inactive | inactive
18 | COc1ccc(NCCCNc2ccnc3ccccc23)cc1 | 17% | 34% | 2% | 88% (active) | inactive | inactive | inactive | inactive
19 | FC(F)(F)c1ccc(-c2ccc(CNC3CCN(CCN4CCOCC4)CC3)cc2)cc1 | 74% (active) | 44% | 0% | 103% (active) | inactive | inactive | inactive | inactive
20 | Nc1ncc(Cc2ccc3c(ccc4ccccc43)c2)c(N)n1 | 3% | 9% | -5% | 97% (active) | inactive | inactive | inactive | inactive

Row | SMILES | growth inhibition [1] | inhibition [2] | inhibition [3] | growth inhibition [4] | outcome [5] | outcome [6] | outcome [7] | outcome [8]
21 | COc1cc(NCC(O)CNc2cc(OC)c3ccccc3n2)nc2ccccc12 | 93% (active) | 42% | 5% | 100% (active) | inactive | inactive | inactive | inactive
22 | Cc1ccc(NC(=O)c2ccc(-c3cc4cc(Cl)c(Cl)cc4[nH]3)cc2)cc1OCCN1CCCC1 | 90% (active) | 7% | -6% | 101% (active) | inactive | inactive | inactive | inactive
23 | CSC1=NC(=Nc2c(C)cccc2C)C2(CCC(C(C)(C)C)CC2)N1c1ccc(O)cc1 (configuration not stated) | 93% (active) | 5% | 1% | 97% (active) | inactive | inactive | inactive | inactive
24 | Cc1cnc(N2CCN(CCCN3CCCC3)CC2)nc1Oc1ccc(-n2ccnc2)cc1 | 82% (active) | 12% | 4% | 99% (active) | inactive | inactive | inactive | inactive
25 | Cc1cccc2[nH]c(-c3ccc(-c4ccc(CN5CCC(C(N)=O)CC5)cc4)cc3)nc12 | 32% | 8% | 1% | 91% (active) | inactive | inactive | inactive | inactive
26 | CC(C)c1ccc(NC(=O)c2cccc(CN3CCCN(CC4CCCCC4)CC3)c2)cc1 | 59% (active) | 62% (active) | 2% | 85% (active) | inactive | inactive | inactive | inactive
27 | Cc1cccc2[nH]c(-c3ccc(-c4ccc(CN5CCC(CO)CC5)cc4)s3)nc12 | 82% (active) | 15% | -10% | 101% (active) | inactive | inactive | inactive | inactive
28 | CN1CCN(c2cc3c(cc2Cl)CCN3C(=O)Nc2ccc(NC(=O)c3ccc(C(F)(F)F)cc3)cc2)CC1 | 99% (active) | 98% (active) | -4% | 100% (active) | inactive | inactive | inactive | inactive
29 | O=C(NCCSCc1c(F)cccc1Cl)c1cnc2c(c1)nc(-c1cnc(-c3ccccc3)[nH]1)n2CCc1cnc[nH]1 | 45% | 10% | 0% | 93% (active) | inactive | inactive | inactive | inactive
30 | Cc1cc(NC2CCCC2)nc(Nc2ccccc2C)n1 | 20% | -2% | 2% | 88% (active) | inactive | inactive | inactive | inactive
31 | O=C(CNC(=O)c1ccc(O)cc1)Nc1ccc(-c2cccc(-c3nc4ccc(C(F)(F)F)cc4[nH]3)c2)cc1 | 47% | 26% | 3% | 92% (active) | inactive | inactive | inactive | inactive
32 | CC(=O)N(C)C1CCN(Cc2cccc(-c3ccc(-c4nc5ccc(F)cc5[nH]4)cc3)c2)C1 (configuration not stated) | 19% | 24% | 0% | 92% (active) | inactive | inactive | inactive | inactive
33 | Cc1cnc(C(=O)Nc2cccc(-c3csc(-c4nc5ccccc5[nH]4)c3)c2)cn1 | 80% (active) | 31% | -1% | 98% (active) | inactive | inactive | inactive | inactive
34 | Cc1cccc2[nH]c(-c3ccc(-c4ccc(CNCCN5CCNCC5)cc4)s3)nc12 | -2% | 30% | 3% | 88% (active) | inactive | inactive | inactive | inactive
35 | O=C(Nc1ccc(-c2oc(C(=O)NCCc3cccc(Cl)c3)cc2-c2ccncc2)cc1)Nc1cccc(Cl)c1 | 84% (active) | 13% | -1% | 99% (active) | inactive | inactive | inactive | inactive
36 | COc1ccc(NS(=O)(=O)c2ccc(C(=O)Nc3ccc(C(F)(F)F)cc3)cc2)cc1N1CCN(CC2CC2)CC1 | -5% | 15% | 1% | 92% (active) | inactive | inactive | inactive | inactive
37 | COc1cccc(CCNc2nc(NCc3ccccc3)c3cc(OC)c(OC)cc3n2)c1 | 99% (active) | 20% | -6% | 100% (active) | inactive | inactive | inactive | inactive
38 | Cc1cc(NCc2ccc(F)cc2)nc2cc(O)ccc12 | 85% (active) | 14% | -7% | 98% (active) | inactive | inactive | inactive | inactive
39 | c1cc(CN2CCC(CCN3CCCCC3)CC2)cc(-c2cccc(-c3nc4ccccc4[nH]3)c2)c1 | 101% (active) | 95% (active) | -3% | 100% (active) | inactive | inactive | inactive | inactive
